Source: PubChem
An excerpt weighted towards active compounds, which were near 27% of everything screened.
CYP2C9 inh – inhibitors of human CYP2C9. P11712. CYP2C9 Supersomes, luciferin-H conversion, luminescence. inhibition, % at 5 µM. actives 20% (n = 96,000);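 active means blocking of liver enzyme CYP2C9 beyond about 50% at 5 µM, limit read from the data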
sEH inh – soluble epoxide hydrolase (human) inhibition. P34913. inhibition, % at 2 µM. recombinant human sEH enzymatic activity assay. actives 0.34% (n = 91,000). AID 707; in the data active means inhibition above about 80%
CYP2C19 inh – inhibitors of human CYP2C19. P33261. CYP2C19 Supersomes, luciferin-H EGE luminescence, 30 min. inhibition, % at 5 µM. actives 21% (n = 96,000);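 active means CYP2C19 inhibition above a set limit at 5 µM in the primary screen, cut at about 50% in these data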
Target sequence (P33261 whole entry, looked up): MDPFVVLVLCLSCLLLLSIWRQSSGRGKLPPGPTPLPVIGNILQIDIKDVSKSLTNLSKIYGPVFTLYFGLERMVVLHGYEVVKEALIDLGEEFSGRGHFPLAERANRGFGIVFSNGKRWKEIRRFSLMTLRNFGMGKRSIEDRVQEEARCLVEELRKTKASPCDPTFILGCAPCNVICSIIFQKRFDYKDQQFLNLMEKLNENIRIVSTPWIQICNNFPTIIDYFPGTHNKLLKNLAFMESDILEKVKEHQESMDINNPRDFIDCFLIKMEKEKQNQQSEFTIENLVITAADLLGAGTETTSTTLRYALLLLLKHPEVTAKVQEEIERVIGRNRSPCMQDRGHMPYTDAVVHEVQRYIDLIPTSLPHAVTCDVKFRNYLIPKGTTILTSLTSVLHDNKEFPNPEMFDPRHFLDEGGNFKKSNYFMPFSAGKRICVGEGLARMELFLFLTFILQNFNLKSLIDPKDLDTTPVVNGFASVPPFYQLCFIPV
CYP2C19 activ – cytochrome P450 2C19 (human) activation | P33261 | 96,000 tested, under 10 active | recombinant CYP2C19, luciferin-H EGE luminescence; stronger effect = higher value; 0 = fully inhibited enzyme, 1 = untreated enzyme | activation factor at 5 µM | AID 1025;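 active means activation factor of at least 2 at 5 µM in the primary screen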
sEH act – soluble epoxide hydrolase (human) activation; purified human sEH enzymatic activity, activator screen; actives 0.04% (n = 91,000); activation, % at 2 µM; AID 717; in the data active means activation above about 37%
CYP2C9 activ – activators of human CYP2C9; P11712; recombinant CYP2C9, luciferin-H conversion, luminescence; stronger effect = higher value; factor 1 = untreated enzyme, 0 = blocked; activation factor at 5 µM; actives 1.4% (n = 96,000); AID 1024;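 active means activation factor of 2 or more for CYP2C9 at a 5 µM dose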
Numbers stand for hits; - = inactive; . = not tested or not shown; ! = not active in a repeat.

SMILES	CYP2C9 inh	sEH inh	CYP2C19 inh	CYP2C19 activ	sEH act	CYP2C9 activ
COCCN1C(=O)c2ccc(C(=O)O)cc2C1=O	55	-	-	-	-	-
CCOC(=O)CN1CCc2c(C)nc3c(-c4ccc(OC)c(OC)c4)cnn3c21	-	.	-	-	.	-
CCCCN(CCCC)S(=O)(=O)c1ccc2oc(C(=O)N3CCOCC3)c(C)c2c1	-	-	-	-	-	-
COc1ccc(NC(=O)CSC2=C(C#N)C(c3ccco3)C3=C(CCCC3=O)N2)c(OC)c1 (stereo unspecified)	85.1	-	92.7	-	-	-
O=C1OCC2=C1C(c1ccc3c(c1)OCO3)Sc1ccccc1N2 (stereo unspecified)	70	-	96	-	-	-
O=C(NCc1ccc(F)cc1)C1CCCN(S(=O)(=O)c2cccnc2)C1 (stereo unspecified)	-	-	-	-	-	-
NC(=O)CC(NC(=S)NCc1ccccc1)C(=O)O (stereo unspecified)	-	-	-	-	-	-
CCOC(=O)c1c(-c2ccco2)csc1N	-	-	-	-	-	-
COc1ccc(OCCCC(=O)Nc2ccc3c(c2)OCO3)cc1	68	-	-	-	-	-
O=C(CSc1nnc(C2CC2)n1Cc1ccccc1)c1cc2ccccc2o1	87.8	-	92.7	-	-	-
CC1=C(C(=O)N2CCc3ccccc32)C2(CCC(C)CC2)OC1=O (stereo unspecified)	-	-	-	-	-	-
O=C1CC(c2c[nH]c3ccccc23)C(=O)N1c1ccccc1 (stereo unspecified)	.	-	.	.	-	.
Cc1ccccc1Nc1nc(-c2sc(NC(=O)c3ccco3)nc2C)cs1	-	-	-	-	-	-
CCn1c(SCC(=O)c2cc(C)n(-c3ccc(C(=O)OC)cc3)c2C)nnc1-c1cccnc1	-	-	-	-	-	-
CCn1cc(C(=O)OCC(=O)NCc2ccc3c(c2)OCO3)c(=O)c2ccc(C)nc21	-	-	-	-	-	-
COc1cccc(-c2nnc(SCC(=O)N(C(C)C)C(C)C)o2)c1	-	.	-	-	.	-
Cc1[nH]c2ccccc2c1C(=O)CN1CCN(C/C=C/c2ccccc2)CC1	-	-	-	-	-	-
O=C(Nc1ccc2c(c1)OCCO2)c1cccnc1	-	.	-	-	.	-
C=CCn1c(SCc2nc3ccccc3c(=O)[nH]2)nnc1-c1cc2cc(Cl)ccc2o1	68	-	-	-	-	-
COc1ccc(-c2nc(C#N)c(N3CCCCCC3)o2)cc1OC	52	-	-	-	-	-
Cc1ccc(C(C)C)c(OCC(=O)Nc2ccc(N3CCN(S(C)(=O)=O)CC3)cc2)c1	-	-	-	-	-	-
COc1ccc2cc(CN(CCc3ccccc3)Cc3nnnn3Cc3ccco3)c(=O)[nH]c2c1	100	-	96	-	-	-
COc1ccc(-n2nc(C(=O)N3CCN(c4ccc(F)cc4)CC3)c3ccccc3c2=O)c(OC)c1	56	.	-	-	.	-
COc1ccc2c(C=Nc3c(C)n(C)n(-c4ccccc4)c3=O)c(O)n(Cc3ccco3)c(=O)c2c1	72.2!	-	59.7!	-	-	-
CCC(C)(C)NC(=O)CN(C(=O)c1snc(C(N)=O)c1N)c1ccc2c(c1)OCO2	56.8	-	-	-	-	-
SMILES	CYP2C9 inh	sEH inh	CYP2C19 inh	CYP2C19 activ	sEH act	CYP2C9 activ
c1ccc2c(c1)nc1n2CCS1	-	-	62.5	-	-	-
CC(=O)c1ccc(NC(=O)C2CCC(C)NC2=O)cc1 (stereo unspecified)	-	-	-	-	-	-
Cc1ccc(-c2ccc(CCC(=O)O)n2-c2cccc(O)c2)cc1	57	-	-	-	-	-
COc1cc(/C=C2/N=C(c3ccccc3F)OC2=O)cc(Cl)c1OS(C)(=O)=O	-	-	-	-	-	-
COc1cccc(-n2nc(C(=O)Nc3ccc4c(c3)OCO4)c3ccccc3c2=O)c1	90	-	-	-	-	-
COc1ccccc1CNC(=O)c1cc2c(C)nn(Cc3ccc(F)cc3)c2s1	78	-	-	-	-	-
COc1ccc(OC)c(N/C(=N\c2nc(C)cc(C)n2)NC(=O)c2ccco2)c1	56.0	.	-	-	.	-
